# Assay results taken from PubChem BioAssay (Tox21).
# Values joined by “and” are separate entries in the source; they are usually repeats but may differ in a detail not shown here. Equal entries are not always repeated. Inconclusive results are not listed. A call without a number means that no potency is given here. The source holds several records for some structures; these can differ, active in one and inactive in another. Active and inactive are the calls of the source. Unless noted, calls come from the whole dose curve; as a rule, active = well fitted curve in the direction sought with a large enough effect in the repeat runs; inconclusive = weak or mixed curves; inactive = no such curve, though single readings can be large; an effect the other way counts as inactive or inconclusive.
# Tests used:
# [1] = target: Thyrotropin receptor (Homo sapiens) (UniProt P16473); experiment: qHTS assay to identify small molecule antagonists of the thyroid stimulating hormone receptor (TSHR) signaling pathway (AID 1259385; calls by dose curve; note: nearly all actives have a fitted effect of over 20% in size); conditions: TSHR-HEK293 cAMP HTRF, TSH-stimulated antagonist mode; series mostly up to 92.4 µM
# Procedure, shortened: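 TSHR-HEK293 cells were plated and held 18 h at 37C/5% CO2, then given compound plus Ro20-1724 and stimulated with TSH at 1.5 ng/mL final. After 30 min at room temperature, cAMP was detected with cAMP-d2/anti-cAMP-cryptate (1 h) by fluorescence.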
# [2] = qHTS assay to identify small molecule agonists of the estrogen receptor alpha (ER-alpha) signaling pathway in the presence of an antagonist - cell viability counter screen (AID 1259386); conditions: VM7Luc4E2 viability, CellTiter-Fluor fluorescence, 22 h; series mostly up to 92.4 µM;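 note: cells exposed to compounds for 22 h at 37 °C before the viability read; nearly all actives have a fitted effect of over 30% in size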; note: potency is the fitted concentration of half-maximal effect
# Procedure, shortened: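 Steps: 5-day stripped-FBS culture; seed and incubate 24hr; add ICI-182,780 (10.0nM final); pin 15-point compound titration; incubate 22hr at 37C; add CellTiter-Fluor at 21hr; read fluorescence.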
# [3] = target: Progesterone receptor (Homo sapiens) (UniProt P06401); experiment: qHTS assay to identify small molecule agonists of the progesterone receptor (PR) signaling pathway (AID 1346784; calls by dose curve; note: nearly all actives have a fitted effect of over 30% in size); conditions: PR-UAS-bla HEK293T, beta-lactamase FRET ratio, 16 h; series mostly up to 92.4 µM
# Procedure, shortened: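 PR-UAS-bla HEK 293T cells (beta-lactamase reporter under UAS) in 2% charcoal-stripped FBS, dosed with 23 nL compound after 6 hr, incubated 16hr at 37C. LiveBLAzer B/G FRET substrate added, fluorescence read after 2 hours.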
# [4] = target: Progesterone receptor (Homo sapiens) (UniProt P06401); experiment: qHTS assay to identify small molecule antagonists of the progesterone receptor (PR) signaling pathway (AID 1346795; active = well fitted inhibition curve with a large enough effect in the signal ratio in the repeat runs, not every such curve was filed as active; the % refers to the signal ratio; note: potency is the fitted concentration of half-maximal effect); conditions: PR-UAS-bla HEK293T, beta-lactamase FRET ratio, 16 h; series mostly up to 92.4 µM
# Procedure, shortened: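 PR-UAS-bla HEK293T cells with beta-lactamase reporter under UAS control, in 2% charcoal-stripped FBS, treated with compounds plus 1 nM promegestone (R5020, final) for 16 hr at 37C. Read-out: FRET beta-lactamase substrate fluorescence after 2 hr at room temperature.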
# [5] = qHTS assay to identify small molecule agonists of the progesterone receptor (PR) signaling pathway - cell viability counter screen (AID 1346799; calls by dose curve; note: nearly all actives have a fitted effect of over 45% in size); conditions: PR-UAS-bla HEK293T viability, CellTiter-Glo luminescence, 16 h; series mostly up to 92.4 µM
# Procedure, shortened: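 Counter screen in the PR-UAS-bla HEK293T wells (2% charcoal-stripped FBS, 16 h compound exposure at 37 C) after the bla read. CellTiter-Glo added, 30 min at room temperature, luminescence read as cell viability.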
# [6] = qHTS assay to identify small molecule antagonists of the TGF-beta/Smad signaling pathway - cell viability counter screen (AID 1346824); conditions: SBE-bla HEK293T viability, CellTiter-Glo luminescence; series mostly up to 76.8 µM; note: nearly all actives have a fitted effect of over 50% in size
# Procedure, shortened: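 SBE-bla HEK 293T cells were plated overnight at 37 C, then given compounds in DMSO plus TGF-beta1 (added as 0.25 ng/mL solution) for 5 hr. After the bla read, CellTiter-Glo was added to the same wells and luminescence read after 30 min at room temperature.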
# [7] = qHTS assay to identify small molecule agonists of the TGF-beta/Smad signaling pathway - cell viability counter screen (AID 1346829); conditions: SBE-bla HEK293T viability, CellTiter-Glo luminescence, 5 h; series mostly up to 76.8 µM; note: top concentration of the series differs between compounds; nearly all actives have a fitted effect of over 45% in size
# Procedure, shortened: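 SBE-bla HEK 293T cells plated overnight, compound exposure 5 hr at 37 C. Viability read in the same wells by CellTiter-Glo luminescence after 30 min at room temperature, following the beta-lactamase read.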
# [8] = qHTS assay to identify small molecule agonists of the TGF-beta/Smad signaling pathway (AID 1346859; active = well fitted activation curve with a large enough effect in the signal ratio in the repeat runs, not every such curve was filed as active; the % refers to the signal ratio); conditions: SBE-bla HEK293T, TGF-beta/Smad beta-lactamase reporter, 5 h; series mostly up to 76.8 µM
# Procedure, shortened: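 SBE-bla HEK293T cells plated overnight, then compound exposure for 5 h at 37 C. Beta-lactamase reporter read with LiveBLAzer B/G FRET substrate after 2 h at room temperature, fluorescence at 405 nm excitation, 460/530 nm emission.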
# [9] = target: Thyrotropin-releasing hormone receptor (Homo sapiens) (UniProt P34981); experiment: qHTS assay to identify small molecule antagonists of the thyrotropin-releasing hormone receptor (TRHR) signaling pathway (AID 1346877; active = well fitted inhibition curve with a large enough effect in the repeat runs, not every such curve was filed as active); conditions: TRHR-HEK293, TRH-induced calcium fluorescence, antagonist mode; series mostly up to 51.3 µM
# Procedure, shortened: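 Human TRHR in HEK293 cells; inhibition of the intracellular calcium rise triggered by 1 nM TRH was followed by fluorescence over 3 min. Compounds were run at 15 concentrations, three replicates each.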
# [10] = target: Thyrotropin-releasing hormone receptor (Homo sapiens) (UniProt P34981); experiment: qHTS assay to identify small molecule agonists of the thyrotropin-releasing hormone receptor (TRHR) signaling pathway (AID 1346891; calls by dose curve); conditions: TRHR-HEK293 calcium fluorescence, agonist mode; series mostly up to 57.6 µM
# Procedure, shortened: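 HEK293 cells expressing TRHR plated 18 h at 37 C/5% CO2, calcium dye-loaded 2 h at 37 C, then compound added (agonist mode); kinetic calcium fluorescence read 3 min at 1 s intervals; 15 concentrations in triplicate.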
# [11] = Human pregnane X receptor (PXR) small molecule agonists, qHTS cell viability counter screen (AID 1346977); conditions: PXR-Luc HepG2 viability, CellTiter-Fluor, 24 h; series mostly up to 92.4 µM; note: nearly all actives have a fitted effect of over 50% in size; note: potency is the fitted concentration of half-maximal effect
# Procedure, shortened: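 PXR-Luc HepG2 cells (2,000/well, 5% charcoal-stripped FBS) preincubated 5 hr, then exposed to compounds 24 hr at 37 C. Viability read in the same wells by CellTiter-Fluor fluorescence, reagent added at 23 hr, 1 hr incubation.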
# [12] = Caspase-3/7 induction in HepG2 cells by small molecules, qHTS assay (AID 1346978); conditions: HepG2 caspase-3/7 activation, Caspase-Glo luminescence, 17 h; series mostly up to 92.4 µM; note: nearly all actives have a fitted effect of over 15% in size
# Procedure, shortened: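 Wild-type HepG2 cells (2,000/well) were settled 5 h at 37 C, 5% CO2, then exposed to compounds in DMSO for 17 h. Caspase-3/7 activity was read by luminescence 30 min after adding Caspase-Glo 3/7 reagent at room temperature.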
# [13] = Caspase-3/7 induction in CHO-K1 cells by small molecules, qHTS cell viability counter screen (AID 1346979); conditions: CellTiter-Fluor fluorescence, 17 h; series mostly up to 92.4 µM; note: nearly all actives have a fitted effect of over 35% in size; note: potency is the fitted concentration of half-maximal effect
# Procedure, shortened: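 Wild-type CHO-K1 cells (1,500/well) treated with compound after 5 h plating; after 16 h at 37C, viability read as CellTiter-Fluor fluorescence following 1 h reagent incubation, in the same wells as the caspase read.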
# [14] = Caspase-3/7 induction in CHO-K1 cells by small molecules, qHTS assay (AID 1346980); conditions: CHO-K1 caspase-3/7 induction, Caspase-Glo luminescence, 17 h; series mostly up to 92.4 µM; note: nearly all actives have a fitted effect of over 15% in size
# Procedure, shortened: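 Wild-type cells were seeded at 1,500 per well and settled 5 hr at 37 C, 5% CO2, then exposed to DMSO-dissolved compounds for 17 hr. Caspase-Glo 3/7 reagent was added, and luminescence was read after 30min at room temperature.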
# [15] = Caspase-3/7 induction in HepG2 cells by small molecules, qHTS cell viability counter screen (AID 1346981); conditions: CellTiter-Fluor fluorescence, 17 h; series mostly up to 92.4 µM; note: nearly all actives have a fitted effect of over 30% in size; note: potency is the fitted concentration of half-maximal effect
# Procedure, shortened: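 The parent HepG2 line is plated at 2,000 cells per well and rested 5 hr before compound pinning from DMSO stocks. Following a 16-hr treatment at 37 C, a fluorogenic live-cell substrate (CellTiter-Fluor) reports viability after 1 hr.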
# [16] = target: Nuclear receptor subfamily 1 group I member 2 (Homo sapiens) (UniProt O75469); experiment: Human pregnane X receptor (PXR) small molecule agonists, qHTS assay (AID 1346982); conditions: PXR-Luc HepG2, CYP3A4 luciferase reporter, 24 h; series mostly up to 92.4 µM; note: nearly all actives have a fitted effect of over 35% in size; note: potency is the fitted concentration of half-maximal effect
# Procedure, shortened: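 After plating in 5% charcoal-stripped FBS and a 5 hr rest, PXR-Luc HepG2 cells received compounds in DMSO. Following 24 hr at 37 C, ONE-Glo was added and light output read.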
# [17] = qHTS assay to identify small molecule antagonists of the progesterone receptor (PR) signaling pathway - cell viability counter screen (AID 1346798); conditions: PR-UAS-bla HEK293T viability, CellTiter-Glo luminescence, 16 h; series mostly up to 92.4 µM; note: nearly all actives have a fitted effect of over 50% in size
# Procedure, shortened: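 PR-UAS-bla HEK293T cells, 3,000/well in 2% charcoal-stripped FBS medium, dosed with compounds plus R5020 agonist and incubated 16 h at 37C. Viability then measured in the same wells by CellTiter-Glo luminescence after 30 min at RT.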
# [18] = target: Nuclear receptor subfamily 1 group I member 2 (Rattus norvegicus) (UniProt Q9R1A7); experiment: Rat pregnane X receptor (rPXR) activation by small molecules, qHTS assay (AID 1346983); conditions: rPXR luciferase reporter cells, One-Glo luminescence, 24 h; max activation: stronger effect = higher value; note: nearly all actives have a fitted effect of over 20% in size
# Procedure, shortened: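 Cell-based rPXR luciferase reporter assay, 2,000 cells per well, rested 5hr at 37 C before compound addition in DMSO, then 24 hr at 37 C. One-Glo reagent was added and luminescence read after 30 min at room temperature.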
# [19] = target: Nuclear receptor subfamily 1 group I member 2 (Homo sapiens) (UniProt O75469); experiment: CYP3A4 induction through human pregnane X receptor (PXR) by small molecules, qHTS assay (AID 1346984); conditions: DPX-2 HepG2 PXR, CYP3A4-luciferin luminescence, 24 h; series mostly up to 46.1 µM; note: nearly all actives have a fitted effect of over 40% in size
# Procedure, shortened: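 Human PXR activation is tracked via CYP3A4 promoter-luciferase in DPX-2 (HepG2) cells. Compounds treat cells for 24hr at 37C, and luminescence is read after One-Glo.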
# [20] = target: Nuclear receptor subfamily 1 group I member 2 (Homo sapiens) (UniProt O75469); experiment: Human pregnane X receptor (PXR) activation by small molecules, qHTS assay (AID 1346985); conditions: DPX-2 HepG2 CYP3A4-luciferase, 24 h; series mostly up to 38.3 µM; note: nearly all actives have a fitted effect of over 40% in size
# Procedure, shortened: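 DPX-2 cells (HepG2 co-transfected with a PXR response element and a CYP3A4-promoter luciferase construct) were seeded at 2,000 per well, rested 5 hr at 37C, then exposed to DMSO-dissolved compounds for 24 hr. Activation was read as luciferase luminescence.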
# Chain of Thyrotropin-releasing hormone receptor (Homo sapiens) (P34981 whole entry, looked up): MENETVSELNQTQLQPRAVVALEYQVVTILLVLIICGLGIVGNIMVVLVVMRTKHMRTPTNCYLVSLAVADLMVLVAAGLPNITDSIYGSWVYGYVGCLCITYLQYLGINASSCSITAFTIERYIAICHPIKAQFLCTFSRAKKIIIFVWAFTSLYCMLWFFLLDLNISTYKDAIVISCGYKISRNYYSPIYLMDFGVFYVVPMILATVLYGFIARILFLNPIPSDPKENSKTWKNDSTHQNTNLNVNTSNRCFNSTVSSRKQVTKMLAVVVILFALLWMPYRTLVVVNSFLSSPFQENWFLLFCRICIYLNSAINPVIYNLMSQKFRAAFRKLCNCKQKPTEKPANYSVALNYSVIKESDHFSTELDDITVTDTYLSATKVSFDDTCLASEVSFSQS
# Chain of Progesterone receptor (Homo sapiens) (P06401 whole entry, looked up): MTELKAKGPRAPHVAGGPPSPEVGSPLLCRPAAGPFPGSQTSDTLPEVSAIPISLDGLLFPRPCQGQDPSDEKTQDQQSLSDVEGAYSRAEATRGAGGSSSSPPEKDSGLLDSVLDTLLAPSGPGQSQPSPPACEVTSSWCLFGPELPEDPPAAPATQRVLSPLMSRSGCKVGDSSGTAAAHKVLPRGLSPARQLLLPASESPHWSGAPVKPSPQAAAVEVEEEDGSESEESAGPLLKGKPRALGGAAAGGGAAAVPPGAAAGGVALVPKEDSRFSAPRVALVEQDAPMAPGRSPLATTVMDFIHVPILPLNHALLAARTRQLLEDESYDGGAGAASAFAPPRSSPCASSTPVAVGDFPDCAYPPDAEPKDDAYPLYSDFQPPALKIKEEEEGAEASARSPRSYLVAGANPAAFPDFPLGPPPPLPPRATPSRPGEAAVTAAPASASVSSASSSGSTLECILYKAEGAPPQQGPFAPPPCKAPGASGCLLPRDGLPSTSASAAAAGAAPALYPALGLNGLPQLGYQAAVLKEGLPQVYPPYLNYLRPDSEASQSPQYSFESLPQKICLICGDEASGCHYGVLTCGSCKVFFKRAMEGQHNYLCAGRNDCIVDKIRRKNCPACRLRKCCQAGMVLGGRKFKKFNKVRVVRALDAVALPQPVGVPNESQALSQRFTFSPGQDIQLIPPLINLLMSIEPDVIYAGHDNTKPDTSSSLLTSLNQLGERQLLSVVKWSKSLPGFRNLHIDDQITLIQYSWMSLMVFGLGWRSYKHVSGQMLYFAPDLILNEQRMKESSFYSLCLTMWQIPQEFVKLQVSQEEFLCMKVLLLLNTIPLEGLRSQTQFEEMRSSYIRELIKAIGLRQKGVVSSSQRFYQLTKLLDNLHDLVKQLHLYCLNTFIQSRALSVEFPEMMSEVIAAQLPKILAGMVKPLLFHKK
# Chain of Thyrotropin receptor (Homo sapiens) (P16473 whole entry, looked up): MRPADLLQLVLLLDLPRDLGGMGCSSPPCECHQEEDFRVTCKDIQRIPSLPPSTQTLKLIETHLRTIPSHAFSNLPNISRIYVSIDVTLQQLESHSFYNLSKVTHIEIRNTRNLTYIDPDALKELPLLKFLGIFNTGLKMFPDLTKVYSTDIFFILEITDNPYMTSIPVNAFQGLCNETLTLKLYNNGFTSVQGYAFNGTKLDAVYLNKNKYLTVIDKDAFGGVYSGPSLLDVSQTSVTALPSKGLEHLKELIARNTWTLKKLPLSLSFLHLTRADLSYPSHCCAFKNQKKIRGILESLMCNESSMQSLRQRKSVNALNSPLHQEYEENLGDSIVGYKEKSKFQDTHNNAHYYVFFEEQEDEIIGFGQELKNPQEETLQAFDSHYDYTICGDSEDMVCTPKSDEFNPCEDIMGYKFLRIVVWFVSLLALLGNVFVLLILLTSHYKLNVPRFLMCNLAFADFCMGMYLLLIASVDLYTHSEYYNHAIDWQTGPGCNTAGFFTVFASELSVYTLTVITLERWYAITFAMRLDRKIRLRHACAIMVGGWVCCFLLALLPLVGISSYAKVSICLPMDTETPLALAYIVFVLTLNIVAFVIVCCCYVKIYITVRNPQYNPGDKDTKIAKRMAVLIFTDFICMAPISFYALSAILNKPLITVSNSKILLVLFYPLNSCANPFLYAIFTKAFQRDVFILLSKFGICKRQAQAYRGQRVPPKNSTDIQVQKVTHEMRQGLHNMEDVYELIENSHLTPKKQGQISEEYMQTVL
# Chain of Nuclear receptor subfamily 1 group I member 2 (Homo sapiens) (O75469 whole entry, looked up): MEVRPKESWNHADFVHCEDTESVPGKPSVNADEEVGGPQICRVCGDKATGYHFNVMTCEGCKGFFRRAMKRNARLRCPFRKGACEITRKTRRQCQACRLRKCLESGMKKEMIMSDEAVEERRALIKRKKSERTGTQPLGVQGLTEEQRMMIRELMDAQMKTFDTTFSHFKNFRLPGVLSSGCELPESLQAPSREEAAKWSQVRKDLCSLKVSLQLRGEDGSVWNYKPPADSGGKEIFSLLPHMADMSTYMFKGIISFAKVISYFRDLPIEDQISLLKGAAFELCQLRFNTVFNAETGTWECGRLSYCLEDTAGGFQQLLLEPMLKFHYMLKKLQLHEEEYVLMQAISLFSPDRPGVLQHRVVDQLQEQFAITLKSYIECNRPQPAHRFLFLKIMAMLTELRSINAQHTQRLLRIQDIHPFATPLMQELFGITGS
# Chain of Nuclear receptor subfamily 1 group I member 2 (Rattus norvegicus) (Q9R1A7 whole entry, looked up): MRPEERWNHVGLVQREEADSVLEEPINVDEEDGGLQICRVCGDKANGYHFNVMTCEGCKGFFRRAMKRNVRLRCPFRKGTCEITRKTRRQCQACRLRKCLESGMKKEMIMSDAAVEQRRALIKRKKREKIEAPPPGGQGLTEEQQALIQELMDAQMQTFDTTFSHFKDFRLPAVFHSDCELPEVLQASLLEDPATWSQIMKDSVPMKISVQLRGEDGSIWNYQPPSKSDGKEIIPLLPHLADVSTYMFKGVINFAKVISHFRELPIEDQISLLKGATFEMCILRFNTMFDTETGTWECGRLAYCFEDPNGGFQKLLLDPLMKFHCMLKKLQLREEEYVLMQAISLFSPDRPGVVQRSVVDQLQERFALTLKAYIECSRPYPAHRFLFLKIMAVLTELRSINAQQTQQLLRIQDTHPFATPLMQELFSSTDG
SMILES,outcome [1],Potency [2],Potency [3],Potency [4],Potency [5],Potency [6],Potency [7],outcome [8],outcome [9],Potency [10],Potency [11],Potency [12],Potency [13],Potency [14],Potency [15],Potency [16],Potency [17],max activation [18],outcome [19],outcome [20]
CCCCCCCCC,inactive,inactive,inactive,inactive,inactive,inactive,inactive,inactive,inactive,inactive,inactive,inactive,inactive,inactive,inactive,inactive,,,,
CCCCCCCCCC(=O)O,inactive,inactive,inactive,inactive,inactive,inactive,inactive,inactive,inactive,inactive,inactive,inactive,inactive,inactive,inactive,inactive,,,,
Oc1ccc2ccccc2c1N=Nc1ccccc1,inactive,21.7 µM (active) and 19.3 µM (active),inactive,24.3 µM (active),inactive,inactive,inactive,inactive,inactive,,27.3 µM (active) and 30.6 µM (active),inactive,48.5 µM (active) and 27.3 µM (active),inactive,48.5 µM (active) and 27.3 µM (active),43.2 µM (active) and 21.7 µM (active),inactive,,,
CN(C)c1cccc(O)c1,inactive,inactive,inactive,inactive,inactive,inactive,inactive,inactive,inactive,inactive,inactive,inactive,inactive,inactive,inactive,49.3 µM (active) and 54.5 µM (active),inactive,,,
C[C@@H]1O[C@@H](OC[C@H]2O[C@@H](Oc3c(-c4ccc(O)c(O)c4)oc4cc(O)cc(O)c4c3=O)[C@H](O)[C@@H](O)[C@@H]2O)[C@H](O)[C@H](O)[C@H]1O,inactive,54.9 µM (active),inactive,inactive,inactive,inactive,inactive,inactive,inactive,inactive,inactive,inactive,inactive,inactive,inactive,inactive,inactive,-1.22% (inactive),inactive,inactive
OCC#CCO,inactive,inactive,inactive,inactive,inactive,inactive,inactive,inactive,inactive,inactive,inactive,inactive,,inactive,inactive,55.3 µM (active) and inactive,inactive,,,
C=C(C)C(=O)OCC(CC)(COC(=O)C(=C)C)COC(=O)C(=C)C,inactive,inactive,inactive,inactive,inactive,inactive,inactive,,inactive,,inactive,inactive,inactive,inactive,inactive,inactive,inactive,,,
